Screening data (PubChem BioAssay)
IL-1B inflam inh: inflammasome signaling inhibition, IL-1 beta readout. THP-1 LPS/ATP IL-1B secretion, AlphaLISA, 16 h; stronger effect = lower value. activity change, % at 57.5 µM. 360,000 compounds, 4.7% hits; in the data active = activity change below about -50%; inconclusive = mostly about -30% to -49%; also: % is scaled to controls: 0 for no effect and ±100 for the full control effect
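Secreted IL-1B measured by AlphaLISA bead assay after 16 h compound exposure of THP-1 cells; compounds (final up to 57.5 uM) added 1 h before LPS (250 ng/mL) and ATP (1.25 mM) stimulation; lower signal means less secretion.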
KB-3-1 cytotox: kills parental KB-3-1 adenocarcinoma cells; KB-3-1 viability, CellTiter-Glo ATP luminescence, 72 h; 400,000 compounds, 1.4% hits; AID 1347075; Potency, µM (series often up to 46.1 µM), actives largely listed as cytotoxic; also: potency is read from the fitted curve at half-maximal effect; % is scaled to controls: 0 for no effect and ±100 for the full control effect; nearly all actives have a fitted effect of over 60% in size
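Cytotoxicity in the drug-sensitive parental line KB-3-1 was scored as loss of CellTiter-Glo luminescence following 72 h incubation with compound. Values come from curve fitting of normalized concentration-response data.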
KB-V1 MDR tox: kills drug-selected multidrug resistant KB-V1 cells | 400,000 compounds, 3.4% hits | AID 1347076 | Potency, µM (top dose mostly 46.1 µM), actives largely listed as cytotoxic | KB-V1 MDR cells viability, CellTiter-Glo, 72 h; also: potency is read from the fitted curve at half-maximal effect; % is scaled to controls: 0 for no effect and ±100 for the full control effect; nearly all actives have a fitted effect of over 60% in size
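Readout: CellTiter-Glo luminescence, 10 min after addition. Cells: KB-V1 MDR subline, 72 h at 37 degrees C with compound. Analysis: corrected, normalized data fitted to concentration-effect curves.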
MCF10A rereplic: inducers of DNA re-replication in MCF 10A breast cells; Potency, µM (doses to about 46.1 µM), without a hit: at the top dose activity, positive = re-replication, usual class: activators; 350,000 compounds, 2.9% hits; MCF 10A DNA re-replication, Hoechst nuclear intensity, 48 h; also: potency is read from the fitted curve at half-maximal effect; % of control where 0% means no effect; nearly all actives have a fitted effect of over 50% in size
SW480 rereplic: inducers of DNA re-replication in SW480 colon cancer cells | 340,000 compounds, 1.8% hits | SW480 DNA re-replication, Hoechst DNA content imaging, 48 h | Potency, µM (highest dose often 46.1 µM), for the others: at the highest dose re-replication activation, actives largely listed as activators; also: potency is read from the fitted curve at half-maximal effect; % of control where 0% means no effect; nearly all actives have a fitted effect of over 55% in size
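Image-based read-out: total Hoechst fluorescence of nuclei (405 nm excitation, 500-530 nm emission), with hits raising the fraction of high-intensity nuclei. SW480 colon cells incubated 48 hr with compounds at 37 C.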
Active calls of the source: *; i = inactive; ? = inconclusive; nt = no result shown; [ ] = another dose, or the depositor's remark. The list is not random: actives were taken first. Their share in the collection is about 9.9%. Unless noted, calls follow the shape of the dose curve; as a rule, active = well fitted curve in the direction sought with a large enough effect; inconclusive = small, poorly fitted or top-dose-only effect, or another doubt; inactive = no such curve, though single readings can be large; an effect the other way counts as inactive or inconclusive.

SMILES | IL-1B inflam inh | KB-3-1 cytotox | KB-V1 MDR tox | MCF10A rereplic | SW480 rereplic
COc1cc2nc(SCC(=O)NCc3ccco3)n(Cc3ccc(Cl)cc3)c(=O)c2cc1OC | 39.0 | 10.3µM* | ? | 14.6µM* | 18.4µM*
CCc1nnc2c(NCCc3ccccc3)nc3ccccc3n12 | 30.1 | i | i | 6.3% | 5.6%
O=C1NC(c2cccc(OCc3ccccc3)c2)Nc2ccccc21 (centres undefined) | 26.1 | 0.581µM* | 0.651µM* | 2.31µM* | 1.84µM*
COc1ccccc1NC(c1ccc(Cl)cc1)c1nnc(-c2cccc(F)c2)o1 (centres undefined) | nt | ? | i | nt | nt
CSCCC1NC2(C(=O)Nc3c(Cl)cccc32)[C@@H]2C(=O)N(C3CCCC3)C(=O)[C@H]12 (some centres undefined) | 2.1 | i | i | 4.0% | -4.4%
Cn1cc(-c2coc3c(C(=O)NCc4cccc(Cl)c4)cccc23)cn1 | -67.6* | i | i | nt | nt
Cc1ccc(-n2nc3ccc(NC(=S)NC(=O)/C=C/c4ccco4)cc3n2)cc1 | 26.1 | i | i | -0.7% | -6.8%
O=C(CNc1cccc([N+](=O)[O-])c1)N/N=C/c1ccc([N+](=O)[O-])o1 | -66.6* | ? | ? | ? | ?
COC(=O)c1ccc(NC(=O)c2cc(-c3ccccn3)nc3ccccc23)cc1 | 18.5 | i | i | 12.1% | -20.0%
c1ccc(N2CCN(c3ncnc4c3oc3ccccc34)CC2)cc1 | -9.3 | i | 16.4µM* | 2.6% | -3.0%
CN1CCN(CC(=O)N2c3ccccc3C(C)(c3ccccc3)CC2(C)C)CC1 (centres undefined) | -11.2 | ? | ? | ? | 20.6µM*
CCC1C(c2ccccc2)N(C)C(c2ccccc2)CC1(O)c1ccccc1 (centres undefined) | ? | ? | i | ? | ?
C=CCn1c(=O)c2c3c(sc2n2c(Nc4ccc(C(=O)OCC)cc4)nnc12)CCCC3 | 13.7 | i | i | 10.7% | 13µM*
Nc1ccc(CN2CCOCC2)cc1 | -7.4 | i | ? | -1.2% | -15.3%
CCn1cc(CN2CCC(C(=O)Nc3ccc(Oc4ccccc4F)cc3)CC2)c(C)n1 | i | i | ? | 20.6µM* | ?
Cc1c(C(=O)NCc2ccccc2)sc(=O)n1Cc1ccccc1F | -27.5 | i | ? | nt | nt
CCN(C(=O)CSc1cc(C)c2ccc(OC)cc2n1)C1CCS(=O)(=O)C1 (centres undefined) | -10.6 | i | i | 4.8% | 0.8%
C[C@H](NC(N)=O)C(=O)Nc1ccc2c(c1)OCO2 | -4.7 | i | i | 2.7% | 2.8%
COc1cc(-c2cc3nc(NCCc4ccc(S(N)(=O)=O)cc4)ccn3n2)cc(OC)c1OC | -50.0* | i | i | nt | nt
COc1cc(Cl)nn(-c2ccccc2)c1=O | 0.0 | i | i | 0.1% | 18.2%
Cc1ccc(-c2cc(C(F)F)n3ncc(C(=O)N4CCCc5ccccc54)c3n2)cc1 | 12.2 | i | i | 18.4% | -3.2%
CCN(CC)C(=O)CSc1nc(N)c(C#N)c(-c2cccs2)c1C#N | 24.1 | i | ? | 18.2% | 7.8%
Clc1ccccc1-c1nnc2sc(C3COc4ccccc4O3)nn12 (centres undefined) | ? | i | 16.4µM* | -3.3% | 0.4%
COc1ccccc1OCC(=O)N/N=C/C=C/c1ccc([N+](=O)[O-])o1 | -99.6* | ? | 16.4µM* | ? | ?
CC(C)Oc1ccc(F)cc1-c1cc(C(=O)Nc2ccccc2)[nH]n1 | -68.9* | i | i | nt | nt
CC(C)c1ccc(NC(=O)Nc2nc(C(N)C3CCCCC3)cs2)cc1 (centres undefined) | -113.4* | ? | ? | nt | nt
Oc1ccc(CN2CCC(Cc3ccccc3)CC2)c2cccnc12 | -52.9* | 23.1µM* | ? | ? | 2.91µM*
COc1ccc(C2=NN(Cc3ccccc3)C3C(=O)NC(=O)C23)cc1 (centres undefined) | -9.3 | i | i | -4.8% | 9.6%[1.84 µM]
Cc1ccccc1NCC(=O)N/N=C/c1c(C)c(C(=O)c2ccc(Cl)cc2)n2ccccc12 | 0.0 | ? | ? | ? | nt
CCOC(=O)c1[nH]c(C=O)c(C(=O)OCC)c1C | 0.0 | i | ? | 11.6µM* | 5.8µM*
